From the supplement of paper PMC6555819 come the findings set out here.

The assay concerns VDR:RXRa (NR concentration 270 nM, RXRa partner concentration 90 nM). In words: PBM binding z-score (relative to random genomic background probes); higher = stronger binding; sequences stand for … in GC…GCGATTGACAGCGTAGAATGAAGG
As to the method: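 Protein-binding microarray (Agilent 4x180K custom design, double-stranded 60-nt probes: 5' GC cap, 34-nt variable region, 24-nt constant primer region; full probe sequence given). Purified or IVT nuclear receptor:RXRα heterodimers (3:1 NR:RXRα, mostly 270:90 nM) or homodimers were incubated for 1 h in PBS with 2% milk and no ligand, then detected with Alexa488 antibodies. Fluorescence from o1-orientation probes (~5 replicates averaged) was converted to z-scores against 500 random hg19 background probes. Variable regions are seed direct-repeat (DR0–DR5) sites, all their single-nucleotide variants and half-site ablations.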
Turning to CCTACTGGGCCAAGGACATTGATCAGTCAAAGCA, the PBM binding z-score is -0.496.

Take TCATATAGGTAAATGCTATGTGAAAGTCCGATCT: the PBM binding z-score was 0.852.

As for AACACAGGGTCACTAGGCCAGAGTAGGTACGAAT, the PBM binding z-score was found to be 3.96.

On to CTCGAACGGTCGGTTGAGGTGAGTATACGGATAA, for which the PBM binding z-score was -0.265.

In turn, ATACAAAGGTGATCGTGAGGTCGTTGATACTAAC gave a PBM binding z-score of 4.59.

Turning to CAAACTAAGTCAAAGGTCAAAGTCGAGCCAACCA, the PBM binding z-score worked out at 5.35.

The sequence CGTCCGAGGTCAGAGAGGTCAGTGAATGCCGAGT came in with a PBM binding z-score of 7.89.

In turn, TGCATGAGGTTATAAGATCAGGGAACGTTGCAAA had a PBM binding z-score of 1.01.

In turn, ATCTCTAGGTAACCAAGTCCAGTGAATGCCGAAC registered a PBM binding z-score of 0.999.

In turn, CGTCCAAGGTCAGCAGGCCAGTGAAAGCGACGTG yielded a PBM binding z-score of 2.58.

The sequence TCATATAGGTAAATGCTAGGTGACAGTCCGATCT returned a PBM binding z-score of 0.746.

Turning to TAGCCTAGGTCATTGGGCCTGTATAGTACGCATC, the PBM binding z-score was 2.38.

In the case of CGTCCAAGGTCAGAGACGTCAGTGAATGCCGAGT, the PBM binding z-score amounted to 2.76.

In the case of CCGACTGGGGCAAGGTTATCATAACGCACAGCCA, the PBM binding z-score is 0.0882.

Turning to ATCTCTCGGTAAAGTTCAGTGAAAGATCGATAGA, the PBM binding z-score is 1.1.

Sequence CGTCAAAGTTCAACTAAGGTACCGTAAAGCACGC yielded a PBM binding z-score of 4.4.

As to CCGACTGGAGCAAGGTTACCATAACGCACAGCCA, the PBM binding z-score worked out at 0.139.

Regarding ATCGAAAGGTCGAATGTGAGTATACCCACCCGAA, the PBM binding z-score turned out to be 2.84.

Sequence GCTAGTTGGTCAGTAAAAGGTCTCACACCGGTCG came in with a PBM binding z-score of -0.141.

AGAATGAGGTTATACGTGGATCAGGGAAGAAAGT came in with a PBM binding z-score of 1.56.

With CCTCGGAGGACAGAAGGCCAGAGCTGTCCGCTTT, the PBM binding z-score is -0.762.

ACAGACACGTGAGTGAAGGTAACTCAGCTGGACG: the PBM binding z-score was -0.481.

TTTTGTAGATCAATAGAGGTTAAGAAAGTGCGCT yielded a PBM binding z-score of 2.09.

For GCATATAGTTAATACAAGGTGAAAGTCCGATTGT, the PBM binding z-score turned out to be 0.11.

Turning to TGAATGAGGTTAAAGATCAGGGGACGTGGCGTCG, the PBM binding z-score is 1.88.

In the case of CCGACTGGGGCAGAAAGGTTACGATACCATCCGG, the PBM binding z-score was 1.2.

The sequence CCGACTGGGGCAGAAAAGTTACCATACCATCCGG registered a PBM binding z-score of -0.576.

For the sequence CGTCCAAGTTCAAGGTAACGTAACAGAAAGCAGC, the PBM binding z-score came to 2.45.

TCTGCTAGGTCAACGACGGTCAGCTAATCTGCTA gave a PBM binding z-score of 2.

In turn, TCTTGTACATCAAGCAGGTTAAGAAAGCCTGAGT yielded a PBM binding z-score of 0.528.

The sequence ACTCGGAGGACAAAGGTCAGACCTACGCCAGTGA had a PBM binding z-score of 3.52.

Consider TCTGCAAGGTCAGTTGGTCAGCTAACGAGCTGCC, for which the PBM binding z-score came to 2.19.

Consider ACAGACAGGTGAGTGACGGTAACTCAGCTGGACG, for which the PBM binding z-score is -0.336.

In the case of CCTCGGGGGACAACAGGAGGTCAGAGCTGCCAGA, the PBM binding z-score is 2.71.

As to ACTTACGGGTCAACGAGGTTTTAGCACGCGTATA, the PBM binding z-score came to 6.69.

TCTATTAGTTGATTAAGGCAACCGAAACAGCGGA displayed a PBM binding z-score of 0.578.

As for TCGCGTAGGTTAGTCGGGGCATTCAGCCAACATA, the PBM binding z-score is 2.54.

GCTCGGAGGACAAGGTGAGAGCTTTGTCCGTAGA: the PBM binding z-score is -0.606.

Regarding CTCGAAAGGTCGTGCCCAGGTGAGTATACCAAAC, the PBM binding z-score was 3.33.

In turn, CCTACTGGGCCAAAGGTTATTGATTCCAATGCTC gave a PBM binding z-score of 1.34.
